Source: PubChem BioAssay
Mtb UGM inh – inhibitors of M. tuberculosis UDP-galactopyranose mutase | P9WIQ1 | purified UGM, fluorescence polarization probe displacement | inhibition, % at 10 µM | 0.06% of 320,000 active; in the data active = inhibition above about 10%, passing the limit was not always enough
Target sequence (P9WIQ1 whole entry, looked up): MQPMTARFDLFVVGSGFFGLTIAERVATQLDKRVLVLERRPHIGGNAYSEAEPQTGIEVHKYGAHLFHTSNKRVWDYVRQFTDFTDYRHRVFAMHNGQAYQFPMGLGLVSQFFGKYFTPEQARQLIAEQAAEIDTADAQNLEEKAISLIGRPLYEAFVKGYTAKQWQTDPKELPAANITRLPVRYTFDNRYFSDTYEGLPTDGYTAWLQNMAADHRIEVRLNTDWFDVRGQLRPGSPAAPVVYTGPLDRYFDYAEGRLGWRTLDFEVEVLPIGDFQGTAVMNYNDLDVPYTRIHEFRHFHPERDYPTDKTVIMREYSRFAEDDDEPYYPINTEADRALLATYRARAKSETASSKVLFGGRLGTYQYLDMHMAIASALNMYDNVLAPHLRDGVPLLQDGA
Rv3671c protease – inhibitors of M. tuberculosis serine protease Rv3671c. 0.048% of 320,000 active. inhibition, % at 5.96 µM. P9WHR9. AID 2606; in the data active = inhibition above about 38%;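 also: extracellular domain of Rv3671c used as enzyme; 0% = enzyme with DMSO and 100% = no enzyme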
FadD28 binding – inhibitors of Mycobacterium tuberculosis FadD28 bisubstrate binding; FadD28 bisubstrate probe binding, fluorescence polarization; inhibition, % at 12.5 µM; 0.22% of 360,000 active; AID 588549; in the data active = inhibition above about 8.5%, passing the limit was not always enough
GDH-TPI inh – inhibits GDH-TPI coupling enzymes, artifact for Mtb FBA screen; inhibition, % at 4.8 µM; 1.2% of 360,000 active; GDH-TPI coupled enzyme counterscreen, NADH absorbance; in the data active = inhibition above about 30%;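 also: 0% = DMSO wells and 100% = wells lacking the enzyme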
Mtb FBA inh – inhibits M. tuberculosis FBA enzyme | purified M. tuberculosis FBA, fluorescence read-out | P9WQA3 | 2.3% of 360,000 active | inhibition, % at 1 µM; in the data active = inhibition above about 27%;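 also: 0% = vehicle and 100% = reference inhibitor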
Mtb betalactam – beta-lactam sensitization of Mtb H37Rv; M. tuberculosis H37Rv growth with meropenem, percent inhibition; AID 434955; 0.27% of 330,000 active; inhibition, % at 25 µM; call rule not given here;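 also: growth measured after seven days incubation then overnight dye step; 0% = bacteria only wells and 100% = bacteria with antibiotic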
The depositor's hits bear a star; / = no result shown; + = active, no number. In the library only some 3.7% were active in any assay of this set; here they are far more common.

SMILES	Mtb UGM inh	Rv3671c protease	FadD28 binding	GDH-TPI inh	Mtb FBA inh	Mtb betalactam
COc1cc(/C=C\C(=O)Nc2cc(=O)n(C)c(=O)n2C)cc(OC)c1OC	-4	3	-2	25	-3	-10
COc1ccc2c(CC(=O)N[C@@H](Cc3c[nH]c4ccccc34)C(=O)O)cc(=O)oc2c1	0	-1	0	27	22	14
CCc1ccc(NC(=O)NNC(=O)c2cc3ccccc3cc2O)cc1	2	0	-2	13	4	-8
CC(=O)Nc1sc(N/N=C/c2ccc(O)cc2)nc1-c1ccc(C)cc1	2	4	0	35*	5	89
CC(C)C(=O)Nc1ccc(-c2nc3ncccc3o2)cc1	1	-9	-1	41*	+	-3
CCOc1ccc(-n2nc3ccc(NC(=O)CC)cc3n2)cc1	-1	/	1	8	+	3
Cc1nnc(NC(=O)c2ccco2)s1	-2	9	0	10	5	-3
COCCn1c(N)c(C(=O)OCc2ccccc2)c2nc3ccccc3nc21	1	-40	-10	0	+	10
CCN(CCCNC(=O)c1c(C)cc(=O)oc1C)c1ccccc1	1	-4	1	36*	1	/
CCCCn1c(=O)c2ccccc2c2ccccc2c1=O	1	-3	1	-1	-1	2
COc1ccc(CC(=O)N/N=C/c2ccc(-c3ccc(F)cc3)o2)cc1OC	5	-3	-1	45*	0	60
COc1ccc2nc(C)c(C(N)=O)cc2c1	2	4	-5	-4	6	-5
C/C(=N\Nc1ccc(Cl)c(C(=O)O)c1)c1ccc[nH]1	-1	-2	28*	19	-1	-3
CC(=O)Nc1ccc(NC(=O)COc2cc(C)cc3oc(=O)cc(C)c23)cc1	0	3	-1	3	2	1
CCCCNc1c(-c2ccc(SC(C)CC)cc2)nc2cnccn12 (stereo not drawn)	3	-2	-3	19	40*	100
CCC[C@H]1CN(c2ccccc2)C(=O)[C@@H]1CC(=O)NC	/	/	-2	0	-3	/
O=C1C=C(c2cc3ccccc3s2)CCC1	3	-3	-1	34*	8	-2
O=C(N/N=C\c1ccc2c(c1)OCO2)c1ccco1	2	-1	-3	43*	4	2
COc1cc(/C=N/NC(=O)c2ccc3c(c2)OCCO3)cc(Br)c1O	/	7	-2	36*	0	21
CCn1c(=NC(=O)c2ccc(N3C(=O)CCC3=O)cc2)sc2c(OC)ccc(OC)c21	1	-30	-2	37*	1	1
O=C(NN1C(=O)/C(=C/c2ccc(O)cc2)SC1=S)c1ccccc1O	-12	-24	19*	8	-15	-1
Cc1ccc(NC2(C#N)CCCC2)cc1	/	/	-1	9	3	/
CC1(C)CC2CC(C)(CN2C(=O)COC(=O)c2cc(Cl)cc(Cl)c2N)C1 (stereo not drawn)	-1	-3	-1	0	23	3
CCc1ccc(/C=N/NC(=O)c2c[nH]c3ccccc23)s1	0	6	1	50*	3	2
COc1ccc2ccccc2c1/C=N\NC(=O)c1cccnc1	1	-3	0	35*	2	-10
SMILES	Mtb UGM inh	Rv3671c protease	FadD28 binding	GDH-TPI inh	Mtb FBA inh	Mtb betalactam
O=C(N/N=C/c1cc(Br)c(O)c(Br)c1)C1CC1	0	3	-2	31*	3	10
O=C(c1ccc2ccccc2c1)C1CCCN(C(=O)c2cnccn2)C1 (stereo not drawn)	-1	9	-4	-2	9	0
O=C(NCCC1CCCCN1S(=O)(=O)c1ccccc1)C(=O)NCc1ccc(F)cc1 (stereo not drawn)	1	-7	-3	10	-4	1
COc1ccc(C2CC(c3cccc(Cl)c3)=NN2c2ccc(S(N)(=O)=O)cc2)cc1 (stereo not drawn)	/	/	0	19	141*	/
O=S(=O)(O)c1cccc2c(N=Nc3ccc(O)c4ncccc34)cccc12	1	27	28*	4	-15	9
Cc1cc(=O)oc2c3c(cc(OCC(=O)N4CCC(C(=O)O)CC4)c12)OC(C)(C)CC3	-3	5	1	22	+	-1
COc1ccc(CCNC(=O)c2c(N)n(CCN3CCOCC3)c3nc4ccccc4nc23)cc1OC	0	1	1	3	12	24
Cc1ccc(/C=N/NC(=O)c2nnn(-c3nonc3N)c2CSc2ccccc2)o1	-1	-8	-1	40*	1	-2
CCc1nc2ccc(C(=O)NCCOc3ccc(OC)cc3)cn2c1N(CC)CCOC	/	/	-4	7	-2	/
COc1ccc2cc(-c3cc(C(=O)O)c4ccccc4n3)ccc2c1	-1	-1	-6	36*	13	10
CCCCN(C=O)c1c(CC)nc2ccc(C(=O)Nc3cc(-c4ccccc4)ccc3OC)cn12	/	/	-3	-15	2	/
Cc1ccc2ccccc2c1C(O)c1ncc(-c2cccc(F)c2)[nH]1 (stereo not drawn)	/	/	0	7	3	/
CNc1ncnc2c1ncn2[C@H]1CN(Cc2cccnc2)C[C@@H](CO)O1	/	/	0	7	5	/
COc1cc(/C=C/CNC[C@H]2O[C@@H](n3ccc(=O)[nH]c3=O)[C@H](O)[C@@H]2O)ccc1O	/	/	-3	-3	-1	/
O=C(Nc1cccc(C(F)(F)F)c1)C1CC(=O)N(CCc2ccccc2)C1 (stereo not drawn)	0	-1	/	0	-2	-6
C/C(=N/Nc1ccccc1C(=O)O)c1cccs1	-2	6	-1	33*	-3	1
O=C(Nc1ccc([N+](=O)[O-])cc1)C1C(c2ccccc2)=C1c1ccccc1	2	-9	0	33*	3	-3
CCCN(CCC)CCCNC(=O)c1cc2c(-c3ccc(OC)c(OC)c3)nn(C)c2s1	-2	-1	-2	11	3	-4
O=c1[nH]c(=O)c2nc(-c3ccc(Cl)cc3)cnc2[nH]1	-2	-10	1	9	+	-4
Cc1ccc(S(=O)(=O)N2CCCN(C(=O)CNC(=O)c3cccc(C)c3)CC2)cc1	2	5	-1	8	3	-11
COCCCn1c(C)nc2c(c1=O)c1nc3ccccc3nc1n2CCc1ccccc1	2	1	-3	20	36*	3
Cc1ccc(CN2C(=O)C(F)(F)Oc3ccccc32)cc1	/	/	-1	13	1	/
COc1ccc(CCC(=O)OCC(=O)N2CCN(S(=O)(=O)c3ccc(C)cc3C)CC2)cc1	2	-12	0	0	1	0
COc1ccc(OCCN2CCCC2)cc1Nc1nnc(Cl)c(Nc2ccccc2S(C)(=O)=O)n1	/	/	0	22	5	/
O=C(N/N=C/c1cccs1)/C(=C/c1ccccc1)NC(=O)c1ccccc1	4	12	-6	42*	0	-1
N#C/C(=C/c1ccc(-c2ccc(S(N)(=O)=O)cc2)o1)c1nc2ccccc2s1	4	-59	20*	7	-15	12
